Bioassay records from PubChem BioAssay.
D1 PAM – potentiators of human D1 dopamine receptor. HEK293 TREx D1 cells, calcium flux, dopamine EC20 potentiation. AID 504651. P21728. potentiation, % at 10 µM. hit rate 0.036% among 360,000; in the data active = potentiation above about 30%; also: 0% is about no effect
Target sequence (P21728 whole entry, looked up): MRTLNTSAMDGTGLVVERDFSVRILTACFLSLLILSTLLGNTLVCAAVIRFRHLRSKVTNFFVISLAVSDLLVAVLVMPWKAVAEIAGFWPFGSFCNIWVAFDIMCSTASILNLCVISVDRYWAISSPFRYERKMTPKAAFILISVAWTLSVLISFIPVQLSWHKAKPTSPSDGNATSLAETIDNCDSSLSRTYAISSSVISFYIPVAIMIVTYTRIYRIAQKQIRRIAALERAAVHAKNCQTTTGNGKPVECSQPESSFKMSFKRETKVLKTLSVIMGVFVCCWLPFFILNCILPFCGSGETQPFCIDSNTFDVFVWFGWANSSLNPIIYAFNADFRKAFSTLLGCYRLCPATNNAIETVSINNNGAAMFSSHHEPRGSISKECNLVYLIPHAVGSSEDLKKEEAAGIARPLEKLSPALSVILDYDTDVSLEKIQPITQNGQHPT
D1 agonist – agonists of human D1 dopamine receptor | P21728 | HEK293 T-REx D1 cells, calcium flux, agonist mode | activation, % at 2 µM | hit rate 1% among 360,000 | AID 504660; also: 0% is about no effect
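Tetracycline-induced HEK293 TREx D1 cells, force-coupled to calcium signalling, were dye-loaded with a no-wash calcium kit. Compound was pin-added after a 10 s baseline. Fluorescence was read kinetically at 1 cycle/s for 180 s, with calcium rises flagged as agonism.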
TRHR ag – TRH receptor (human) agonism; AID 493084; hit rate 0.18% among 360,000; TRHR cells, calcium flux fluo-8, FDSS agonist mode; activation, % at 2 µM; also: 0% is about no effect
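Steps: seed TRHR cells overnight; add fluo-8 no-wash Ca dye, RT 30 min–1.5 h; record 10 s baseline; pin-transfer compounds; monitor fluorescence 1 cycle/s for the agonist window. Calcium increases flag candidate agonists.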
TRHR PAM – allosteric enhancers of human TRH receptor. P34981. TRHR cells, fluo-8 calcium fluorescence, EC20 TRH enhancement. enhancement, % at 2 µM. hit rate 0.66% among 360,000; in the data active = enhancement above about 30%; also: 0% is about no effect
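Enhancer read-out: after compound pinning and an initial kinetic agonist-mode read, an EC20 of TRH (10 nM final) was injected and fluo-8 calcium signal (Ex 480/Em 530) followed at 1 s/cycle for 100 cycles in TRHR-expressing cells.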
D1 antagonist – antagonists of human D1 dopamine receptor. P21728. HEK293 TREx D1 cells, calcium flux, dopamine EC80; active compounds read low. activity change, negative = inhibition, % at 10 µM. hit rate 3.2% among 360,000; in the data active = activity change below about -30%; also: % is scaled to controls: 0 for no effect and ±100 for the full control effect
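HEK293 T-REx cells expressing inducible, force-coupled D1 receptor; no-wash Ca dye, 30–90 min RT. Cmpd → 180 s read at 1 Hz → EC80 DA → 180 s read.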
Starred values were filed as active, the others as inactive. A selection: hits, their analogues and other compounds. The true share with any hit is near 4.6%. Rule as the data show it, unless noted: active = activation above about 30%; inactive = the rest.

Screening Cc1ncc(CN2CCCCC2C(=O)Nc2ccc(Oc3ccccc3)nc2)cn1 (stereo unspecified) returned D1 PAM -1, D1 agonist -1, TRHR ag 0, TRHR PAM -2 and D1 antagonist -1.
`COc1ccc2c(C)c(CCC(=O)NCCc3ccccc3)c(=O)oc2c1` gave D1 PAM 0, D1 agonist 1, TRHR ag -1, TRHR PAM 4 and D1 antagonist -9.
Screening COCC(=O)N/N=C\c1ccc(OC/C=C/c2ccccc2)c(OC)c1 returned D1 PAM 1, D1 agonist 3, TRHR ag -1, TRHR PAM -2 and D1 antagonist 1.
For NC(=S)NNC(=O)C12CC3CC(CC(C3)C1)C2 the results were D1 PAM 8, D1 agonist 185*, TRHR ag 32*, TRHR PAM -10 and D1 antagonist -24.
For COc1cccc(C(=O)NCCS(=O)(=O)N(C)C2CCCCC2)c1 the results were D1 PAM -8, D1 agonist -1, TRHR ag 0, TRHR PAM 3 and D1 antagonist -6.
`O=C(c1ccccc1)N1CCN(Cc2ccccc2)CC1` gave D1 PAM -5, D1 agonist 0, TRHR ag 1, TRHR PAM 0 and D1 antagonist -53*.
`CCOc1ccc(NC(=O)N2CCC(N3CCCCC3)CC2)cc1` gave D1 PAM -2, D1 agonist 0, TRHR ag 1, TRHR PAM 7 and D1 antagonist -1.
Screening O=C1C(Cl)=C(N2CCOCC2)C(=O)N1c1cccc(C(F)(F)F)c1 returned D1 PAM -6, D1 agonist 4, TRHR ag 0, TRHR PAM 1 and D1 antagonist -34*.
For COc1ccc(C(CNC(=O)c2cccc(S(=O)(=O)Nc3ccc(F)cc3)c2)N(C)C)cc1 (stereo unspecified) the results were D1 PAM -6, D1 agonist 44*, TRHR ag 0, TRHR PAM 33* and D1 antagonist -23.
For COc1ccccc1N1CCN(CCCC(=O)c2ccc(F)cc2)CC1 the results were D1 PAM -9, D1 agonist 6, TRHR ag 0, TRHR PAM 22 and D1 antagonist -80*.
CCOC(=O)c1cc(-c2ccccc2)n(CCCC(=O)Nc2cccc(Cl)c2C)c1C was read as D1 PAM -9, D1 agonist 3, TRHR ag 1, TRHR PAM 1 and D1 antagonist -68*.
Screening COc1ccc(CN2CC(=O)N(c3ccc(C)c(C)c3)C2=S)cc1OC returned D1 PAM -11, D1 agonist 6, TRHR ag 1, TRHR PAM 2 and D1 antagonist -36*.
`CCOc1ccc(C2N(c3ccc(OC)cc3)C(=O)C3CCCN32)cc1OC` (stereo unspecified) gave D1 agonist 1, TRHR ag 0, TRHR PAM -16 and D1 antagonist 5.
`CC1CCN(S(=O)(=O)c2ccc3c(c2)oc(=O)n3CC(=O)N2CCc3ccccc3C2)CC1` gave D1 agonist 0, TRHR ag 0, TRHR PAM -4 and D1 antagonist -65*.
For CC(=O)OCC1OC(OCc2cn(C[C@H]3CC[C@H](Cn4cc(COC5OC(COC(C)=O)C(OC(C)=O)C(OC(C)=O)C5OC(C)=O)nn4)O3)nn2)C(OC(C)=O)C(OC(C)=O)C1OC(C)=O (stereo partly specified) the results were D1 PAM 0, D1 agonist 4, TRHR ag 0, TRHR PAM 2 and D1 antagonist -4.
For Cc1cccc(Cc2c(C)nc3nc(SCc4ccccc4F)nn3c2C)c1 the results were D1 PAM 1, D1 agonist 6, TRHR ag 1, TRHR PAM -4 and D1 antagonist 22.
Screening O=C1C=C(NC2=CC3OC(c4ccccc4)OCC3OC2=O)CCC1 (stereo unspecified) returned D1 PAM -5, D1 agonist 3, TRHR ag -1, TRHR PAM -8 and D1 antagonist -31*.
For Cc1cccc(CNC(=O)c2ccc(C)c(-n3c(C)nc4cccnc43)c2)c1 the results were D1 PAM -2, D1 agonist -1, TRHR ag -1, TRHR PAM -1 and D1 antagonist 1.
For COc1cc(C=C(C(C)=O)C(C)=O)ccc1O the results were D1 PAM -3, D1 agonist 2, TRHR ag 1, TRHR PAM -5 and D1 antagonist 4.
CCOC(=O)C1CCN(C(=O)c2cc3c(=O)n4ccccc4nc3n2C)CC1 was read as D1 PAM 2, D1 agonist 2, TRHR ag 0, TRHR PAM 6 and D1 antagonist 5.
Screening O=[N+]([O-])c1ccc2c(c1)C(N1CCOCC1)/C(=C/COc1ccc(F)cc1)O2 (stereo unspecified) returned D1 PAM -2, D1 agonist 3, TRHR ag 2, TRHR PAM -1 and D1 antagonist 9.
N#C/C(=N\Nc1ccc(Cl)c(Cl)c1)C(=O)C1CC1 was read as D1 PAM -5, D1 agonist 23, TRHR ag 0, TRHR PAM -3 and D1 antagonist -44*.
O=c1cc(N2CCN(c3ccc(F)cc3)CC2)[nH]c(=O)n1-c1ccc(Br)cc1 was read as D1 PAM -1, D1 agonist 1, TRHR ag 0, TRHR PAM -1 and D1 antagonist -40*.
`COc1ccc(Br)c2c1-c1nc(NC(=O)c3ccccc3SC)sc1C2` gave D1 PAM -8, D1 agonist -1, TRHR ag -1, TRHR PAM -9 and D1 antagonist -36*.
Screening CNS(=O)(=O)c1cccc(C(=O)OCC(=O)c2c(N)n(C)c(=O)n(C)c2=O)c1 returned D1 PAM 0, D1 agonist 4, TRHR ag -1, TRHR PAM 4 and D1 antagonist -32*.
`COc1cccc(C(=O)NCC(=O)OCC(=O)C(C)(C)C)c1` gave D1 PAM -2, D1 agonist 3, TRHR ag 0, TRHR PAM 8 and D1 antagonist 2.
CCOC(=O)c1oc2ccccc2c1NC(=O)c1ccccc1OC was read as D1 PAM 14, D1 agonist 4, TRHR ag 0, TRHR PAM 0 and D1 antagonist 58.
For COc1ccccc1NC(=O)NCCCN1CCN(c2cccc(Cl)c2)CC1 the results were D1 PAM -5, D1 agonist 10, TRHR ag 0, TRHR PAM 5 and D1 antagonist -69*.
For OC(CN1CCC(Cc2ccccc2)CC1)C(F)(F)F (stereo unspecified) the results were D1 PAM -8, D1 agonist 3, TRHR ag 1, TRHR PAM -3 and D1 antagonist 1.
`Cc1ccc(S(=O)(=O)N2CCN(C(=O)c3ccnn3C)CC2)cc1C` gave D1 PAM -5, D1 agonist 1, TRHR ag 0, TRHR PAM -6 and D1 antagonist -34*.
